Many of the other results were omitted from the sample, so hits are more common in it than they were.
DUX4 inh: DUX4-mediated transcription inhibition. 293T-iDUX4 ZSCAN4-Gaussia luciferase reporter, 24 h; stronger effect = lower value. activity change, negative = inhibition, % (concentration not given with the values). 0.8% of 37,000 active;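 active = mean inhibition of at least 10% in the main channel, exceeding the control channel by a set limit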;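 note: 0% = median of neutral control wells and -100% = median of positive control wells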
The depositor's hits bear a star; ! = a repeat was not active.

`CC(C)C#Cc1ccc([C@@H]2[C@H]3CN(C(=O)c4ccc(F)cc4)CCCCN3[C@H]2CO)cc1` gave DUX4 inh -26*.
Screening COc1ccccc1S(=O)(=O)N1[C@@H]2CNC[C@H]1C2c1ccc(-c2cccnc2)cc1 (stereo partly drawn) returned DUX4 inh 3.
O=S(=O)(Cc1ccccc1)N1CCCCN2[C@H](CO)[C@H](c3ccc(-c4ccc(F)cc4)cc3)[C@@H]2C1 was read as DUX4 inh -7.
`COc1ccccc1CN1[C@@H]2CNC[C@H]1C2c1ccc(/C=C/c2ccccc2)cc1` (stereo partly drawn) gave DUX4 inh 5.
For Cc1ccccc1-c1ccc(C2[C@@H]3CN(C(=O)c4cnccn4)C[C@H]2N3)cc1 (stereo partly drawn) the results were DUX4 inh 4.
`O=C(C[C@@H]1C=C[C@H](NC(=O)c2ccc(F)cc2)[C@H](CO)O1)NCCc1ccncc1` gave DUX4 inh 6.
For CC=Cc1ccc2n(c1=O)C[C@@H]1[C@@H](CO)[C@H](C(=O)N(C)C)N(C(=O)CC)[C@H]21 (mixture of isomers) the results were DUX4 inh -1.
`CC(=O)N1CC[C@@H]2[C@H]1c1cc(-c3cccc(F)c3)ccc1N[C@@H]2CO` gave DUX4 inh 22.
`O=C(C1CCC1)N1CC2(C1)[C@H](c1ccccc1)[C@H](CO)N2CCC(F)(F)F` gave DUX4 inh 2.
For O=C([C@H]1[C@H](CO)[C@H]2Cn3c(cccc3=O)[C@@H]1N2CC1CCCC1)N1CCc2ccccc2C1 the results were DUX4 inh -4.
Screening Cc1noc(C)c1S(=O)(=O)Nc1ccc2c(c1)C(=O)N([C@@H](C)CO)C[C@H](C)[C@@H](CN(C)C(=O)NC1CCCCC1)O2 returned DUX4 inh 1.
For O=C(C1CCCCC1)N1CC2(C1)[C@H](c1ccccc1)[C@@H](CO)N2Cc1ccc(Cl)cc1 the results were DUX4 inh -51*.
`COc1cccc(CN2[C@@H](CO)[C@H](c3ccccc3)C23CN(Cc2ccccc2OC)C3)c1` gave DUX4 inh -44*.
`COc1ccccc1CNC(=O)C[C@@H]1C[C@H]2c3cc(NC(=O)Nc4ccccc4F)ccc3O[C@H]2[C@H](CO)O1` gave DUX4 inh -9.
COc1ccc(S(=O)(=O)N2CCCCN3[C@H](CO)[C@@H](c4ccc(C#CC(C)C)cc4)[C@@H]3C2)cc1 was read as DUX4 inh 1.
`CCC(=O)N1CCCCN2[C@@H](CO)[C@H](c3ccc(/C=C/c4ccccc4)cc3)[C@@H]2C1` gave DUX4 inh -16*.
`CCCNC(=O)[C@@H]1[C@@H](CO)[C@@H]2Cn3c(ccc(C4=CCCC4)c3=O)[C@H]1N2C(=O)C1CC1` gave DUX4 inh -4.
Screening C[C@H]1CCCCO[C@@H](CN(C)C(=O)Nc2ccc(C(F)(F)F)cc2)[C@@H](C)CN([C@@H](C)CO)C(=O)c2cc(N(C)C)ccc2O1 returned DUX4 inh -1.
COc1ccc(NC(=O)N(C)C[C@H]2OCCCC[C@@H](C)Oc3ccc(NC(=O)CCCN(C)C)cc3C(=O)N([C@H](C)CO)C[C@@H]2C)cc1 was read as DUX4 inh 0.
Screening CCS(=O)(=O)N[C@H]1C=C[C@@H](CC(=O)Nc2ccc(-c3ccccc3)cc2)O[C@@H]1CO returned DUX4 inh 1.
For Cc1ccc(S(=O)(=O)N[C@@H]2CC[C@@H](CC(=O)NCc3ccncn3)O[C@H]2CO)cc1 the results were DUX4 inh 2.
`COc1ccccc1CNC(=O)C[C@H]1C[C@H]2c3cc(NC(=O)Cc4ccncc4)ccc3O[C@H]2[C@H](CO)O1` gave DUX4 inh -34*.
For C[C@H]1CN([C@@H](C)CO)C(=O)c2cc(-c3cccc(C(=O)N(C)C)c3)cnc2O[C@@H]1CN(C)S(=O)(=O)c1cccc(F)c1 the results were DUX4 inh -2.
Screening CN1C(=O)c2cc(NC(=O)Nc3ccc(F)cc3)ccc2OC[C@H]2O[C@@H](CC(=O)NC3CCC3)CC[C@@H]21 returned DUX4 inh 5.
`CN(C)C(=O)C[C@@H]1C[C@H]2c3cc(NC(=O)Nc4ccccc4F)ccc3O[C@H]2[C@H](CO)O1` gave DUX4 inh -7.
For CC(=O)N1[C@H](CO)[C@@H]2c3ccccc3N(S(=O)(=O)c3ccccc3C)C[C@@H]21 the results were DUX4 inh -1.
Screening COc1ccc2c3c([nH]c2c1)[C@H](CO)N(Cc1ccccc1Cl)CC31CCN(C(C)=O)CC1 returned DUX4 inh -28*.
Screening C/C=C/c1ccc(C2[C@@H]3CN(S(=O)(=O)c4ccc(C)cc4)C[C@H]2N3)cc1 (stereo partly drawn) returned DUX4 inh 4.
Screening OC[C@@H]1[C@@H](c2ccc(C#Cc3ccccc3)cc2)[C@H]2CN(Cc3cncnc3)CCCCN12 returned DUX4 inh -4.
Screening COc1ccc2c3c(n(C)c2c1)[C@H](CO)N(C)CC31CN(C(=O)c2ccc3c(c2)OCO3)C1 returned DUX4 inh 4.
For O=C(c1ccc(F)cc1)N1CC[C@@H]2[C@H]1c1cc(C#Cc3ccccc3F)ccc1N[C@@H]2CO the results were DUX4 inh -1.
Screening C[C@@H](O)C#Cc1ccc([C@H]2[C@H]3CN(S(=O)(=O)c4ccccc4)CCCCN3[C@H]2CO)cc1 returned DUX4 inh 2.
Screening CN(C)C(=O)c1cccc(-c2ccc([C@@H]3[C@H]4CN(C(=O)Cc5ccccc5)CC(=O)N4[C@H]3CO)cc2)c1 returned DUX4 inh 7.
`COc1cc(CN2CC3(CCN(C(=O)NC(C)C)CC3)c3c(n(C)c4cc(OC)ccc34)[C@H]2CO)cc(OC)c1` gave DUX4 inh 1.
Screening OC[C@H]1[C@@H](c2ccc(C#Cc3cccnc3)cc2)[C@H]2CN(Cc3ccccc3F)CCCCN21 returned DUX4 inh -43*.
`Cc1ccccc1S(=O)(=O)N1CC[C@H]2[C@@H](CO)N(C)c3ccc(Br)cc3[C@H]21` gave DUX4 inh -3.
`OC[C@H]1Nc2ccc(-c3cccc(F)c3)cc2[C@H]2[C@@H]1CCN2Cc1ccncc1` gave DUX4 inh -20*.
For C[C@@H]1CN([C@@H](C)CO)C(=O)c2c(c3ccccc3n2C)-c2ccccc2CO[C@@H]1CN(C)C(=O)C1CC1 the results were DUX4 inh 5.
For CCCC(=O)N1CC2(C1)CN(C(=O)CC)[C@H](CO)c1c2c2ccc(OC)cc2n1C the results were DUX4 inh 10.
For O=C(C[C@H]1CC[C@@H]2[C@H](COC[C@@H](O)CN2S(=O)(=O)c2ccc(F)cc2)O1)N[C@@H]1CCN(Cc2ccccc2)C1 the results were DUX4 inh -3.
Screening C[C@@H]1CCCCO[C@H](CN(C)C(=O)NC2CCCCC2)[C@@H](C)CN([C@@H](C)CO)C(=O)c2cc(NC(=O)Cc3ccccc3)ccc2O1 returned DUX4 inh 3.
N#Cc1ccc(-c2ccc(C3[C@@H]4CN(Cc5ccccc5F)C[C@H]3N4)cc2)cc1 (stereo partly drawn) was read as DUX4 inh -44*!.
